Screening data as filed in PubChem.
The list is not random: actives were taken first. Their share in the collection is about 1.1%.
AGP1-GFP MLPCN: yeast TOR pathway AGP1-GFP modulation; S. cerevisiae AGP1-GFP multiplex flow cytometry, 3 h; GFP as percent of DMSO wells; GFP response vs DMSO, % at 10 µM; 320,000 compounds, 0.02% hits;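 active = GFP response relative to DMSO above a set limit, near screen average plus 3 SD, cut at about 150% in these data; inconclusive = fewer than 70 cells counted for the yeast strain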;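 note: median GFP channel fluorescence of the gated AGP1 strain per well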
LAP4-GFP MLPCN: modulators of TOR pathway LAP4-GFP in S. cerevisiae. S. cerevisiae LAP4-GFP multiplex, flow cytometry GFP, 3 h; median GFP as percent of DMSO wells. GFP response vs DMSO, % at 10 µM. 320,000 compounds, 0.34% hits;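 active = GFP response vs DMSO above a set limit, about the screen mean plus 3 SD, cut at about 150% in these data; inconclusive = under 70 cell events counted for the yeast strain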
VLA-4 inh: inhibition in a human VLA-4 binding assay; VLA-4 expressing cells, ligand binding flow cytometry; inhibition, % (about 7 µM as worked out from the volumes in the protocol); 330,000 compounds, 0.2% hits; AID 2557; in the data active = inhibition above about 50%
Target sequence (P13612 whole entry, looked up): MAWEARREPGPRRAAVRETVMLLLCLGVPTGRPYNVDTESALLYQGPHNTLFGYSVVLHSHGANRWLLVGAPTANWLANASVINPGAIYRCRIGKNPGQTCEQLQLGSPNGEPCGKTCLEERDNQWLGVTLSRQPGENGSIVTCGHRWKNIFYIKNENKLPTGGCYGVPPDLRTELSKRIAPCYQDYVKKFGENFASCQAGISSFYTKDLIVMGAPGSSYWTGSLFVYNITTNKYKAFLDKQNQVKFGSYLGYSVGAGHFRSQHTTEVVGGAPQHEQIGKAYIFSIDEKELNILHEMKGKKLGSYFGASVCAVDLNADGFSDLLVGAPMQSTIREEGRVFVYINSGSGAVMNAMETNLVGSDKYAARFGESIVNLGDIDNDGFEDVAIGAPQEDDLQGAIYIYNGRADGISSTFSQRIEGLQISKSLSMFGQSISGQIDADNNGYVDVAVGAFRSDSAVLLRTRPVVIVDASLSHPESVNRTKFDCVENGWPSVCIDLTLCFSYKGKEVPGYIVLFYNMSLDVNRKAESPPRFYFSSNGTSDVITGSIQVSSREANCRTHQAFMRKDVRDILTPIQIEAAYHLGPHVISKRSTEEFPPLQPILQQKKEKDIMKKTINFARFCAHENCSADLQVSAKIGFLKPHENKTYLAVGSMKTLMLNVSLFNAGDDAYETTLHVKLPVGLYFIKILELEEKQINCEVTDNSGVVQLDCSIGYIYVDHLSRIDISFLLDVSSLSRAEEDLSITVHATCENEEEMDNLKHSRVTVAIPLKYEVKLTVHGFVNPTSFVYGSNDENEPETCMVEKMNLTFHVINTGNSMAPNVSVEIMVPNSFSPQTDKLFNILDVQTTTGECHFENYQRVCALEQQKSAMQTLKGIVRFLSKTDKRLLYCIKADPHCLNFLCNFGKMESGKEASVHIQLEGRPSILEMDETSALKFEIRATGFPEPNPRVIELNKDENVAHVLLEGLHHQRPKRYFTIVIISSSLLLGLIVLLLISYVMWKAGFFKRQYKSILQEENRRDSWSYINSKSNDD
CIT2 TOR yeast: alters CIT2-GFP fluorescence in TOR pathway yeast screen. 320,000 compounds, 0.065% hits. S. cerevisiae CIT2-GFP strain, flow cytometry, 3 h; 100 means same as DMSO wells. GFP response vs DMSO, % at 10 µM. AID 2029;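 active = GFP response relative to DMSO above a set limit, near the screen mean plus 3 SD, cut at about 150% in these data; inconclusive = Fewer than 70 cells measured for a yeast strain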;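 note: ratio of well median GFP fluorescence to mean of DMSO wells on the plate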
MEP2 TOR yeast: alters MEP2-GFP fluorescence in TOR pathway yeast screen | S. cerevisiae MEP2-GFP strain, flow cytometry GFP, 3 h; 100% = DMSO control level | GFP response vs DMSO, % at 10 µM | 330,000 compounds, 0.51% hits | AID 2016;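 active = GFP response versus DMSO above a set limit, roughly screen mean plus 3 SD, cut at about 180% in these data; inconclusive = fewer than 70 cells counted for a yeast strain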;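 note: median GFP fluorescence of the barcode-gated MEP2-GFP cells per well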
RPL19A TOR yeast: alters RPL19A-GFP fluorescence in TOR pathway yeast screen | S. cerevisiae RPL19A-GFP strain, flow cytometry, 3 h; stronger effect = lower value | percent response vs DMSO, % at 10 µM | 330,000 compounds, 0.3% hits | AID 2025;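 active = percent response vs DMSO below 50%; inconclusive = fewer than 70 events counted for the yeast strain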;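 note: median channel GFP fluorescence of the barcoded RPL19A-GFP strain; lower means less RPL19A-GFP as with rapamycin TOR inhibition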
Each line names hits and unclear results; the compound was inactive in the other large screens; [ ] = remark or other dose.

CC(C#N)(Cc1ccccc1)Nc1ccccc1 (configuration not stated)	AGP1-GFP MLPCN inconclusive, CIT2 TOR yeast inconclusive, MEP2 TOR yeast inconclusive, RPL19A TOR yeast 17.2[may fluoresce violet]
CS(=O)(=O)c1ccc2nc(NC(=O)c3ccco3)sc2c1	none
O=C(Nc1ccccc1Cl)NC1(C(=O)N2CCCCC2)CCCCC1	none
O=C(c1ccc([N+](=O)[O-])o1)N1CCN(Cc2ccccc2)CC1	none
CCOC(=O)C1CCN(S(=O)(=O)c2cccc(-c3cn4cc(C)ccc4n3)c2)CC1	AGP1-GFP MLPCN inconclusive, CIT2 TOR yeast inconclusive, MEP2 TOR yeast 373[may fluoresce violet], RPL19A TOR yeast 46[may fluoresce violet]
CNc1nc(-c2cccs2)cc(C(F)(F)F)c1C#N	CIT2 TOR yeast inconclusive, MEP2 TOR yeast 592[may fluoresce violet], RPL19A TOR yeast 47[may fluoresce violet]
Cc1cccc(N2CCN(C(=O)c3ccc4c(c3)NC(=O)C(CSCc3cccc(F)c3)N4)CC2C)c1 (configuration not stated)	AGP1-GFP MLPCN inconclusive, LAP4-GFP MLPCN inconclusive, CIT2 TOR yeast inconclusive, MEP2 TOR yeast 188[may fluoresce violet], RPL19A TOR yeast 20[may fluoresce violet]
O=C(c1ccc(NC2=NC3CS(=O)(=O)CC3S2)cc1)N(CCO)Cc1ccccc1 (configuration not stated)	none
O=C(c1cccs1)N1CCC(c2nc3c(nnn3Cc3c(Cl)cccc3Cl)c(=O)[nH]2)CC1	none
O=C(CCS(=O)(=O)c1ccc(F)cc1)N1CCN(c2ccccc2)CC1	none
COc1ccccc1OCC(=O)Nc1ccc(-c2nnc(-c3ccco3)o2)cc1	none
COc1ccc(N2CCN(CCNC(=O)Nc3ccc(C)cc3Cl)CC2)cc1	AGP1-GFP MLPCN inconclusive, CIT2 TOR yeast inconclusive, MEP2 TOR yeast 400[may fluoresce violet], RPL19A TOR yeast 28[may fluoresce violet]
Nc1nnc(SCc2ccccc2Cl)s1	AGP1-GFP MLPCN inconclusive, CIT2 TOR yeast inconclusive, MEP2 TOR yeast 222.3[may fluoresce violet], RPL19A TOR yeast 46.1[may fluoresce violet]
Cc1cc(-c2csc3nc[nH]c(=S)c23)cc(C)c1C	MEP2 TOR yeast 185
COCCOCC(O)CN1CCN(c2ccccc2)CC1 (configuration not stated)	RPL19A TOR yeast 42.2[may fluoresce violet]
S=c1[nH]nc(NCCCN2CCOCC2)s1	MEP2 TOR yeast 327
Cc1cc(C(=O)Nc2ccc3ccccc3c2)oc1C	CIT2 TOR yeast inconclusive, MEP2 TOR yeast 236[may fluoresce violet]
CCCNc1nc2nc3ccccn3c(=O)c2cc1C(=O)NCCN1CCOCC1	AGP1-GFP MLPCN inconclusive, CIT2 TOR yeast inconclusive, MEP2 TOR yeast 220.3[may fluoresce red and violet], RPL19A TOR yeast inconclusive
COc1ccccc1OCC(=O)Nc1ccc(S(=O)(=O)Nc2onc(C)c2C)cc1	AGP1-GFP MLPCN inconclusive, CIT2 TOR yeast inconclusive, MEP2 TOR yeast 311[may fluoresce violet], RPL19A TOR yeast 46[may fluoresce violet]
COCCNC(=O)C1CCC(CNS(=O)(=O)c2ccccc2)CC1 (configuration not stated)	none
O=C(Cc1ccccc1[N+](=O)[O-])OCc1cccc([N+](=O)[O-])c1	none
CC(C)CN=Cc1c(O)c([N+](=O)[O-])cc2oc3c(c12)CCCC3	LAP4-GFP MLPCN 173
COCCCN1CC(=O)N2C(c3cccc(C)c3)c3[nH]c4ccccc4c3C[C@H]2C1=O (some centres not stated)	none
C1=C(c2sc3ccccc3c2-c2ccc(OCCN3CCOCC3)cc2)CCCC1	none
COc1ccc(C(=O)NC(=S)NNC(=O)c2ccco2)cc1	none
Cc1cccn2c(=O)c3cc(C(=O)NCCN4CCOCC4)c(=N)n(CCc4ccccc4)c3nc12	CIT2 TOR yeast inconclusive, MEP2 TOR yeast 210[may fluoresce violet], RPL19A TOR yeast 47[may fluoresce violet]
Cc1ccc(C2=NOC(=O)/C2=C\c2ccccc2)cc1	none
O=C(CN1C(=O)S/C(=C\c2ccc(F)cc2)C1=O)NCCCn1ccnc1	CIT2 TOR yeast inconclusive, RPL19A TOR yeast 18.1[may fluoresce violet]
NS(=O)(=O)c1ccc(-c2c(-c3ccccc3)sc3ccccc23)cc1	none
O=S(=O)(Nc1nc2c(s1)CCCC2)c1ccc2ccccc2c1	none
